Results on 59 molecules are retold here after PubChem BioAssay AID651814 (National Center for Advancing Translational Sciences (NCATS), 2012).

Molecules are shown by their SMILES. Several values for one entry are separate records, joined by “and”; a condition that tells them apart may be missing. Equal values may be shown once. Out of some 2,100 compounds screened, about 590 (28%) were called active. Not shown: some 42% with an inconclusive outcome. Calls follow the shape of the dose curve; as a rule, active = well fitted inhibition curve with a large enough effect; inconclusive = small, poorly fitted or top-dose-only effect; inactive = flat fitted curve, though single readings scatter. The list shows a part of the results.
Potency is read from the fitted curve at half-maximal effect.

This assay deals with DNA dC->dU-editing enzyme APOBEC-3F (Homo sapiens) (UniProt Q8IUX4). Put plainly: qHTS for inhibitors of Vif-A3F interactions: Cherry picks. Also: nearly all actives have a fitted effect of over 70% in size.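 As to max response: % of control where 0% means no effect; active compounds raise eYFP fluorescence by blocking Vif-driven A3F loss.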 The note with it: HeLa A3F-eYFP + Vif (tagged APOBEC3F with the HIV-1 protein that degrades it), eYFP fluorescence, 24 h. Put shortly: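 HeLa cells stably expressing A3F-eYFP plus Vif, cultured overnight, then exposed to compounds at several concentrations for 24 h at 37 deg C. Reduced Vif-driven degradation read as rising eYFP fluorescence (488 nm ex/500-530 nm em) by laser-scanning cytometry; MG132 as positive control.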
Chain of DNA dC->dU-editing enzyme APOBEC-3F (Homo sapiens) (Q8IUX4 whole entry, looked up): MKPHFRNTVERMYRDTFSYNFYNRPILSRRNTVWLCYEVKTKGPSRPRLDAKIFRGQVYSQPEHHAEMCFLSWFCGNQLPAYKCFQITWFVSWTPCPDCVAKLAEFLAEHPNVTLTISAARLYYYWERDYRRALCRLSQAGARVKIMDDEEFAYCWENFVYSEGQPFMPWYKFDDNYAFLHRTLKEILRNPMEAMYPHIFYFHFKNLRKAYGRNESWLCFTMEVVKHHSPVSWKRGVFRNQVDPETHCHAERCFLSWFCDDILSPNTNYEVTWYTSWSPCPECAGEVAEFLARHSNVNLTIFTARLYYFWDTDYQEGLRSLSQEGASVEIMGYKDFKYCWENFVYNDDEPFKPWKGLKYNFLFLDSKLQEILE
`CCNc1ccc(Br)cc(C(=O)/C=C/c2ccc3c(c2)OCO3)c1=O`: the Potency is 18.4 µM (active).

`COc1cc(C(=O)OCC(=O)Nc2ccc(N3CCOCC3)cc2)ccc1OCC(C)C`: the max response is 1.41% (inactive). Regarding `CCN1/C(=C/C=C2/SC(=Nc3cccc4ncccc34)N(C)C2=O)Sc2ccccc21`, the Potency is 16.4 µM (active).

As for `Cc1nc2c3cc(F)ccc3n(Cc3ccccc3F)c2s1`, the Potency is 14 µM (active). Take `CCOC(=O)/C(=C/C1=CC(=C/N(C)C)/C(=O)O1)C(C)=O`: the max response was -9.79% (inactive).

`CCCCN1C(=O)C2Cc3c([nH]c4ccccc34)CN2C1=S` (centres undefined): the Potency is 15.8 µM (active). Regarding `Cn1cccc1/C=C1\SC(=Nc2ccc(O)cc2)NC1=O`, the Potency was 12.5 µM (active). For `CCOC(=O)c1cnc(-n2nc(C)cc2C)nc1NNc1nc(-c2ccccc2)cc(-c2ccccc2)n1`, the max response was 6.49% (inactive). As to `O=C(/C=C/c1ccco1)NC(=S)Nc1ccc(N2CCCC2)cc1`, the max response is -28% (inactive).

For `C=C(NC(=O)C(=C)NC(=O)c1csc(C2=NC3c4csc(n4)C4NC(=O)c5csc(n5)C(C(C)(O)C(C)O)NC(=O)C5CSC(=N5)/C(=C/C)NC(=O)C(C(C)O)NC(=O)c5csc(n5)C3(CC2)NC(=O)C(C)NC(=O)C(=C)NC(=O)C(=C)NC(=O)C(C(C)C)NC2C=Cc3c(C(C)O)cc(nc3C2O)C(=O)OC4C)n1)C(N)=O` (centres undefined), the Potency was 12.5 µM (active).

Turning to `CCN(CC)c1ccc2cc(-c3nc(-c4cc(OC)c(OC)c(OC)c4)no3)c(=O)oc2c1`, the Potency is 0.366 µM (active). Regarding `COc1cc(CNCCSc2nnnn2C)ccc1OCc1c(F)cccc1Cl`, the max response is -4.2% (inactive).

In the case of `CCSC1=NSC2=NC(=O)/C(=C\c3coc4ccccc4c3=O)C(=N)N12`, the Potency is 18.4 µM (active). Still for that read-out and setting: with `COc1ccc(-c2cnc3c(NC=O)cc(-c4ccoc4)cn23)cc1OC` the figure was 11.2 µM (active).

Take `C/C(=N\NC(=O)C(C)n1nc(C)c([N+](=O)[O-])c1C)c1ccccc1O` (centres undefined): the max response is 0.94% (inactive).

In the case of `CCN(CCCN(C)C)c1ccc(/C=C/c2ccnc3ccccc23)cc1`, the Potency was 18.4 µM (active). With `CC1=C/C(=C\C=C(C#N)C#N)N(C)c2ccccc21`, the Potency was 2.31 µM (active). The same measure, in the same setting: for `CCOC(=O)C1=C(Cc2ccc(Cl)cc2)C(=O)c2ccccc2C1=O` the value was 16.4 µM (active); for `CC[n+]1ccc(/C=C/c2c[nH]c3ccccc23)cc1`, 9.2 µM (active). Same read-out and setting: for `Cc1cc(C)c2nc(SCC(=O)N3CC(=O)Nc4ccccc43)c(C#N)cc2c1` the value was 3.96 µM (active). As for `COCCNC(=S)N/N=C(\C)c1ccc(OC(F)F)cc1`, the max response was 0.658% (inactive).

Take `C=CCOC(=O)C1=C(C)Nc2nnnn2C1c1cccs1` (centres undefined): the max response was -1.29% (inactive). On to `CCN(CC)c1ccc2cc(-c3nnc(-c4ccccc4)o3)c(=O)oc2c1`, for which the Potency was 0.0994 µM (active). On the same count and under the same terms, for `O=C1c2ccccc2C(=O)c2c(/C=C/N3CCCCC3)ccnc21` the value was 20.6 µM (active); for `CC(C)(C)c1ccc(C(=O)C[n+]2cccc3cc(Cl)ccc32)cc1`, 20.6 µM (active). For the molecule `O=S(=O)(Nc1cc(Sc2ncn[nH]2)c(O)c2ccccc12)c1ccccc1`, the max response is -29.8% (inactive).

Take `Cc1[nH]c2ccccc2c1/C=C/C(=O)c1ccccc1`: the Potency was 20.6 µM (active).

Take `O=C(O)c1ccccc1/C=N/Nc1ccc(S(=O)(=O)N2CCOCC2)cc1[N+](=O)[O-]`: the max response was -0.875% (inactive). `Cc1ccc2nc(NS(=O)(=O)c3ccc(Cl)cc3)c(Nc3ccc(C(=O)O)cc3)nc2c1`: the max response is -8.36% (inactive).

In the case of `CCCCN1C(=O)/C(=C/C=C2/CC(C)(C)CN2C)SC1=S`, the Potency was 3.96 µM (active). As for `Cc1ccc2nc(/C(C#N)=C/c3ccc(-c4ccc(F)cc4F)o3)[nH]c2c1`, the Potency was 4.11 µM (active). As for `O=C(NC(=S)N1CCN(c2ccccn2)CC1)c1ccccc1`, the max response was 0.282% (inactive).

For `Cn1cc(C2=C(c3ccc(Cl)cc3Cl)C(=O)NC2=O)c2ccccc21`, the Potency is 2.91 µM (active) and 14.6 µM (active).

Turning to `COc1ccccc1N1CCN(C(=O)c2ccc3ncsc3c2)CC1`, the max response is -21% (inactive). Take `Cn1cc(/C=C/c2ccc3ccccc3n2)c2ccccc21`: the Potency is 20.6 µM (active). As to `CC(C)CN(CC(C)C)S(=O)(=O)c1ccc(C(=O)Nc2sc3c(c2C(N)=O)CCN(C(C)C)C3)cc1`, the Potency is 20.6 µM (active). With `O=C(/C=C/c1ccncc1)c1cc(Cl)ccc1O`, the max response is 3.83% (inactive). For `COc1cc(/C=C(\C#N)c2nc3ccccc3[nH]2)ccc1O`, the max response is 6% (inactive). On to `Cc1cccc(C(=O)NC(=S)N2CCc3ccccc3C2)c1`, for which the max response was 0.715% (inactive). Turning to `COc1ccc(-n2c(O)c(/C=N/NS(=O)(=O)c3ccc(C)c([N+](=O)[O-])c3)c3ccccc3c2=O)cc1OC`, the Potency is 14.6 µM (active). On the same count and under the same terms, for `C=CCN1C(=O)/C(=C2/Sc3ccc(OC)cc3N2CC)SC1=S` the value was 9.2 µM (active). With `CCOC1=C/C(=C/c2c(N)n3nc(-c4ccccc4)sc3nc2=O)C=CC1=O`, the max response is 3.18% (inactive). Consider `N#CC1CC(c2ccccc2)Nc2cc(Cl)ccc2N1` (centres undefined), for which the max response is -26.3% (inactive). Still for that read-out and setting: with `S=c1[nH]nc(-c2cccnc2)n1/N=C/C(Cl)=C\c1ccccc1` the figure was -29.6% (inactive). `COc1cc(Cl)c(C)cc1NC(=O)CN1CCN(C(=O)C2CC2)CC1`: the max response was -14.7% (inactive). Still for that read-out and setting: with `Cc1cc(C)cc(NC(=S)NC(=O)C2CC2)c1` the figure was -4.35% (inactive).

`CN(C)C=Nc1c(Br)cc(Br)c2nonc12`: the Potency is 14.6 µM (active). As to `CCOc1cc(/C=C2\CCC/C(=C\c3cc(Cl)c(O)c(OCC)c3)C2=O)cc(Cl)c1O`, the Potency is 7.04 µM (active). For `CCCOc1ccc2cc(C(=O)NCc3ccccc3)c(=O)oc2c1`, the max response was -1.07% (inactive). `Cc1[nH]c2ccccc2c1/C=C/c1ccc2ccccc2n1`: the Potency was 7.31 µM (active). As for `CCOc1ccc(Br)cc1C(=O)Nc1ccc(C(=O)NCC(C)C)cc1`, the max response was -8.08% (inactive). On the same count and under the same terms, for `O=C(NC(=S)N1CCc2ccccc21)c1ccco1` the value was -0.232% (inactive); for `CC(C)C1C(=O)N(Cc2cn(CCC3OCCCO3)nn2)CCS(=O)(=O)N1Cc1ccc(-c2cccc(CO)c2)cc1` (centres undefined), -10.5% (inactive). In the case of `CC1Sc2ccc(C(=O)NCc3ccccn3)cc2NC1=O` (centres undefined), the max response is -4.69% (inactive). In the case of `CN(C)c1ccc(Nc2nc3ccccc3n3nnnc23)cc1`, the max response is -2.05% (inactive). Same read-out and setting: with `C=CCN1C(=O)/C(=C/c2ccc(O)c(OC)c2)S/C1=N/c1nccs1` the figure was -0.164% (inactive). For `CCOC(=O)c1cnc(-n2nc(C)cc2C)nc1NNc1cc(C)nc(-c2ccccc2)n1`, the max response is 0.647% (inactive). For the molecule `Cc1ccc(Cc2c(C3CCCCC3)nc3ccc(C)cn23)cc1`, the max response was -5.74% (inactive).

As to `COCCNC(=S)NN=C1CCCCCC1`, the max response was 2.16% (inactive).
